Test results: PubChem BioAssay (NCATS)
Inconclusive results are not listed. Activity calls are given as the source filed them. The call rests on the fitted dose curve.

Columns and labels:
Conditions in all cases: outcome: dose series up to 57.1 µM unless noted
[1] = Primary qHTS for inhibitors of SARS-S pseudo-typed particle cell entry (AID 1479145); further: nearly all actives have a fitted effect of over 45% in size
[2] = Primary qHTS for Huh7 cytotoxicity: counterscreen for inhibitors of MERS-S pseudotyped particle cell entry (AID 1479147)
[3] = Primary qHTS for inhibitors of MERS-S pseudo-typed particle cell entry (AID 1479149); further: nearly all actives have a fitted effect of over 60% in size
[4] = Primary qHTS for Vero E6 cytotoxicity: counterscreen for inhibitors of SARS-S pseudo-typed particle cell entry (AID 1479150)
[5] = Cytotoxicity counterscreen for inhibitors of SARS-CoV-2 cell entry (AID 1645845); further: nearly all actives have a fitted effect of over 50% in size
Summary of the method: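 After a 15 min room-temperature ATPLite 1step step, luminescence reflected ATP remaining in HEK293-ACE2 cells exposed to compound for 1 h plus 48 h at 37 C, with percent activity set by cell and no-cell controls.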

Measured: Potency

C=CC1=C(C(=O)O)N2C(=O)[C@@H](NC(=O)/C(=N\OCC(=O)O)c3csc(N)n3)[C@H]2SC1
inactive: all assays above

CC(C)[C@H]1CC[C@H](C)C[C@H]1O
inactive: all assays above

CN(C)CC(c1ccc(O)cc1)C1(O)CCCCC1 (stereo not given)
inactive: all assays above

CC(C)(C)c1ccc2c(S(=O)(=O)O)c(C(C)(C)C)ccc2c1
inactive: all assays above

CC1(C)[C@@H]2CC[C@@]1(C)[C@H](OC(=O)CSC#N)C2
inactive: all assays above

Cc1cc(Nc2ccccc2C(=O)O)ccc1Cl
inactive: all assays above

C[C@@H]1CCC[C@H](C)N1NC(=O)c1ccc(Cl)c(S(N)(=O)=O)c1
inactive: all assays above

C=C1CCN([C@H](C)[C@](O)(Cn2cncn2)c2ccc(F)cc2F)CC1
inactive: all assays above

C[C@H]1C[C@@H]2[C@H]([C@@H](O)C[C@@]3(C)[C@H]2CC[C@]3(O)C(=O)COC(=O)CCC(=O)O)[C@@]2(C)C=CC(=O)C=C12
inactive: all assays above

CC(C)C[C@H](NC(=O)[C@@H](Cc1c[nH]c2ccccc12)NC(=O)[C@H](Cc1ccc(O)cc1)NC(=O)[C@H](CO)NC(=O)[C@H](Cc1c[nH]c2ccccc12)NC(=O)[C@H](Cc1cnc[nH]1)NC(=O)[C@@H]1CCC(=O)N1)C(=O)N[C@@H](CCCN=C(N)N)C(=O)N1CCC[C@H]1C(=O)NCC(N)=O
inactive: all assays above

O=c1[nH]cnc2c([C@@H]3N[C@H](CO)[C@@H](O)[C@H]3O)c[nH]c12
inactive: all assays above

CN(C(=O)CO)c1c(I)c(C(=O)NCC(O)CO)c(I)c(C(=O)NCC(O)CO)c1I (stereo not given)
inactive: all assays above

CC(=O)c1cc2cccc(OCC(O)CNC(C)C)c2o1 (stereo not given)
inactive: all assays above

Cc1ncc([N+](=O)[O-])n1CCOC(=O)c1ccccc1
inactive: all assays above

N#Cc1cc(-c2n[nH]c(-c3ccncc3)n2)ccn1
inactive: all assays above

Cn1nnnc1SCC1=C(C(=O)O)N2C(=O)[C@H](NC(=O)C(O)c3ccccc3)C2SC1 (stereo not given in full)
inactive: all assays above

CCOC(=O)COc1ccc2c(=O)cc(-c3ccccc3)oc2c1
inactive: all assays above

FC(F)OC(Cl)C(F)(F)F (stereo not given)
inactive: all assays above

C[N+]1(C)[C@@H]2CC(OC(=O)C(O)(c3cccs3)c3cccs3)C[C@H]1[C@H]1O[C@@H]12 (stereo not given in full)
inactive: all assays above

CC(=O)O[C@]1(C(C)=O)CC[C@H]2[C@@H]3C[C@H](C)C4=CC(=O)C=C[C@]4(C)[C@@]3(F)[C@@H](O)C[C@@]21C
inactive: all assays above

O=C(Cc1cccs1)NC1C(=O)N2C(C(=O)[O-])=C(C[n+]3ccccc3)CSC12 (stereo not given)
inactive: all assays above

COCC1=C(C(=O)OC(C)OC(=O)OC(C)C)N2C(=O)[C@@H](NC(=O)/C(=N/OC)c3csc(N)n3)[C@H]2SC1 (stereo not given in full)
inactive: all assays above

NS(=O)(=O)c1ccc(-n2nc(C(F)(F)F)cc2-c2ccc(F)cc2)cc1
inactive: all assays above

O=C(OCCN(CCO)CCO)c1ccccc1O
inactive: all assays above

O=P(O)(O)OC(Cn1cncn1)(Cn1cncn1)c1ccc(F)cc1F
inactive: all assays above
